Screening data (PubChem BioAssay)
Rows were chosen to be rich in hits. Some 3% of all compounds tested hit in one or more screens of this group.
Rv3671c inh: Rv3671c serine protease inhibitors, primary screen, biochemical, fluorescence polarization, M. tuberculosis H37Rv. P9WHR9. inhibition, % at 5.96 µM. 320,000 compounds, 0.048% hits. AID 2606, 2010; in the data active = inhibition above about 38%;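 also: extracellular domain of Rv3671c used as enzyme; 0% = enzyme with DMSO and 100% = no enzyme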
Target sequence (P9WHR9 whole entry, looked up, the tested form may be a part): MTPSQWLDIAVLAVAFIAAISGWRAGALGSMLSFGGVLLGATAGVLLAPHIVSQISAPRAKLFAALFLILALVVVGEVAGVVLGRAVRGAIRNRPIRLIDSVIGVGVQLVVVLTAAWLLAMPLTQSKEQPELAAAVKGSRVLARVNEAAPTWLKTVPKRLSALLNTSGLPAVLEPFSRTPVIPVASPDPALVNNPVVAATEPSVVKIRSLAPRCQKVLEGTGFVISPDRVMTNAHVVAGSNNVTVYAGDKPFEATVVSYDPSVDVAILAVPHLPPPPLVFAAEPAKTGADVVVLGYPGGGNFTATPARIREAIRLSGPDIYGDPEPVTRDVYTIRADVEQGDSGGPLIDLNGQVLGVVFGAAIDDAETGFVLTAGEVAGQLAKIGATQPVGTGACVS
FadD28 binding: inhibitors of FadD28 bisubstrate probe binding, primary screen, biochemical, fluorescence polarization, single point. inhibition, % at 12.5 µM. 360,000 compounds, 0.22% hits. Mycobacterium tuberculosis FadD28 fatty-acid-AMP ligase. AID 588549, 2011; in the data active = inhibition above about 8.5%, passing the limit was not always enough
GDH-TPI counter-1: GDH-TPI coupling enzyme inhibitors, primary screen, artefact control for M. tuberculosis FBA inhibitor project, biochemical, absorbance, full deck | GDH-TPI coupled enzyme counterscreen, NADH absorbance | inhibition, % at 4.8 µM | 360,000 compounds, 1.2% hits; in the data active = inhibition above about 30%;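 also: 0% = DMSO wells and 100% = wells lacking the enzyme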
Mtb FBA inh: Mtb FBA enzyme inhibitors, primary screen, biochemical, fluorescence, strain H37Rv | Fructose-bisphosphate aldolase (Mycobacterium tuberculosis (strain ATCC 25618 / H37Rv)), … | purified M. tuberculosis FBA, fluorescence read-out | inhibition, % at 1 µM | 360,000 compounds, 2.3% hits | AID 588726, 2011;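 also: 0% = vehicle and 100% = reference inhibitor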
BioA inh: M. tuberculosis BioA enzyme inhibitors, primary screen, biochemical, plate reader, single point, HTS | 7,8-diaminopelargonic acid synthase BioA (Mycobacterium tuberculosis) | purified M. tuberculosis BioA enzyme | inhibition, % at 9.99 µM | 360,000 compounds, 0.096% hits; in the data active = inhibition above about 40%
Mtb FBA inh conf: M. tuberculosis aldolase blockers, biochemical, fluorescence, strain H37Rv, confirmation; shares compounds with Mtb FBA inh; purified M. tuberculosis FBA, fluorescence read-out; inhibition, % at 1 µM; 5,600 compounds, 78% hits; AID 651616, 2012;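 also: 0% = vehicle wells and 100% = reference inhibitor wells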
GDH-TPI counter-2: GDH-TPI coupling enzyme inhibitors, artefact control for M. tuberculosis FBA inhibitor project, biochemical, fluorescence, high throughput; shares compounds with Mtb FBA inh; GDH-TPI coupled enzyme counterscreen; AID 652141, 2013; 5,600 compounds, 81% hits; inhibition, % at 1 µM; in the data active = inhibition above about 10%
* hit, by the source's call. Rule as the data show it, unless noted: active = inhibition above about 27%; inactive = the rest.

`Cc1cc(=O)oc2cc(OCC(=O)N/N=C/c3ccccc3O)ccc12` gave Rv3671c inh -2, FadD28 binding -2, GDH-TPI counter-1 2, Mtb FBA inh 2 and BioA inh -1.
CCc1ccc(CN(C)C(=O)c2cc(=O)c3ccccc3o2)cc1 was read as Rv3671c inh -4, FadD28 binding -4, GDH-TPI counter-1 -16, Mtb FBA inh -2 and BioA inh 1.
`CNC(=O)c1ccc(-c2ccc(F)cc2)s1` gave Rv3671c inh -7, FadD28 binding -2, GDH-TPI counter-1 6, Mtb FBA inh 41*, BioA inh 0, Mtb FBA inh conf 115* and GDH-TPI counter-2 95*.
Screening CC1(C)CC(=O)C2=C(C1)c1c(ccc3ccccc13)NC2c1ccc(Br)o1 (stereo unspecified) returned Rv3671c inh -14, FadD28 binding 2, GDH-TPI counter-1 16, Mtb FBA inh 31*, BioA inh 0, Mtb FBA inh conf 174* and GDH-TPI counter-2 148*.
CC1(C)Cc2c(c(-c3ccco3)[nH]c(=O)c2C#N)CS1 was read as Rv3671c inh -2, FadD28 binding -3, GDH-TPI counter-1 17, Mtb FBA inh 30*, BioA inh 0, Mtb FBA inh conf 22 and GDH-TPI counter-2 17*.
`O=C(NCCN1CCOCC1)c1cc(-c2ccccc2)nc2ccccc12` gave FadD28 binding -1, GDH-TPI counter-1 12, Mtb FBA inh 0 and BioA inh 1.
`Cc1ccc(C(=O)Nc2sc3c(c2C(=O)O)CCCCC3)o1` gave Rv3671c inh 0, FadD28 binding 4, GDH-TPI counter-1 21, Mtb FBA inh 17 and BioA inh 0.
COc1ccc(S(=O)(=O)Nc2ccc3c(c2)C(=O)N([C@@H](C)CO)C[C@H](C)[C@@H](CN(C)C(=O)NC(C)C)OCCCC[C@@H](C)O3)cc1 was read as BioA inh -2.
For O=C(O)CC/C(=N/NC(=O)c1cn(-c2ccccc2)nc1-c1ccccc1)C(=O)O the results were Rv3671c inh 0, FadD28 binding -1, GDH-TPI counter-1 2, Mtb FBA inh 31*, BioA inh -5, Mtb FBA inh conf 66* and GDH-TPI counter-2 64*.
For CO[C@H]1CN(C)C(=O)c2cc(NC(=O)Nc3ccccc3)ccc2OC[C@@H](C)N(C(C)=O)C[C@H]1C the results were BioA inh 1.
Cc1oc2cc(O)ccc2c(=O)c1Oc1ccc2ccccc2c1 was read as Rv3671c inh -13, FadD28 binding -4, GDH-TPI counter-1 4, Mtb FBA inh 111*, BioA inh 0, Mtb FBA inh conf 53* and GDH-TPI counter-2 38*.
CCOC(=O)N1CCC(Nc2nc3ccccc3n3nnnc23)CC1 was read as Rv3671c inh 6, FadD28 binding -3, GDH-TPI counter-1 16, Mtb FBA inh 35*, BioA inh -2, Mtb FBA inh conf 47* and GDH-TPI counter-2 40*.
Screening Cc1nc2sc3c(O)cc(=O)[nH]c3c2c(C)c1C returned Rv3671c inh 4, FadD28 binding -4, GDH-TPI counter-1 8, Mtb FBA inh 33*, BioA inh 1, Mtb FBA inh conf 73* and GDH-TPI counter-2 69*.
`Cc1coc2c1c(C)cc1oc(=O)c(CC(=O)NCCCCCC(=O)O)c(C)c12` gave Rv3671c inh 3, FadD28 binding -1, GDH-TPI counter-1 2, Mtb FBA inh 62*, BioA inh 0, Mtb FBA inh conf active and GDH-TPI counter-2 175*.
Screening O=C(NCC1CCCO1)c1cnn2c(C(F)F)cc(C3CC3)nc12 (stereo unspecified) returned FadD28 binding 2, GDH-TPI counter-1 2, Mtb FBA inh 11 and BioA inh 2.
C[C@@H]1CN([C@H](C)CO)C(=O)Cc2cc(NS(=O)(=O)c3cn(C)cn3)ccc2O[C@@H]1CN(C)Cc1ccc(C(=O)O)cc1 was read as BioA inh -1.
Cc1ccc(S(=O)(=O)N[C@@H]2C=C[C@H](CC(=O)NCc3ccncn3)O[C@H]2CO)cc1 was read as BioA inh -4.
`CC1(C)Cc2nc(NC3CCCCC3)c(C#N)cc2CO1` gave Rv3671c inh 4, FadD28 binding -6, GDH-TPI counter-1 11, Mtb FBA inh 36*, Mtb FBA inh conf 127* and GDH-TPI counter-2 111*.
For O=C(C[C@@H]1CC[C@@H]2[C@H](COC[C@H](O)CN2C(=O)c2ccccc2)O1)NCc1ccc(-c2ccccc2)cc1 the results were BioA inh 1.
Fc1ccccc1/C=N/n1cc(-c2ccccc2)[nH]c1=S was read as Rv3671c inh 2, FadD28 binding -1, GDH-TPI counter-1 -2, Mtb FBA inh 51*, BioA inh 1, Mtb FBA inh conf 137* and GDH-TPI counter-2 127*.
CO[C@@H]1CN(C)C(=O)c2ccc(NC(=O)NC(C)C)cc2OC[C@H](C)N(C(=O)CN(C)C)C[C@H]1C was read as BioA inh -2.
O=C(Nc1nc2ccccc2[nH]1)c1ccccc1O was read as Rv3671c inh 0, FadD28 binding -3, GDH-TPI counter-1 15, Mtb FBA inh 47*, Mtb FBA inh conf active and GDH-TPI counter-2 active.
For N#C[C@@H]1[C@@H](c2ccc(C3=CCCC3)cc2)[C@H](CO)N1c1nc(-c2ccccc2)cs1 the results were BioA inh -2.
For Clc1ccc(-c2nc3ncccn3c2Nc2ccc3c(c2)OCO3)cc1 the results were Rv3671c inh -4, FadD28 binding 0, GDH-TPI counter-1 5, Mtb FBA inh 6 and BioA inh -2.
Screening Oc1ccc2ccccc2c1C=Nc1ccccc1-c1nc2ccccc2[nH]1 returned Rv3671c inh -11, FadD28 binding -4, GDH-TPI counter-1 9, Mtb FBA inh 67*, Mtb FBA inh conf 62* and GDH-TPI counter-2 38*.
`OCCn1nc2c3ccccc3nc-2n(-c2ccccc2)c1=S` gave Rv3671c inh -8, FadD28 binding 0, GDH-TPI counter-1 2, Mtb FBA inh 31*, BioA inh 3, Mtb FBA inh conf 136* and GDH-TPI counter-2 116*.
COc1ccc2cc(C(=O)C3CCCN(C(=O)CCc4ccccn4)C3)ccc2c1 (stereo unspecified) was read as Rv3671c inh 6, FadD28 binding -1, GDH-TPI counter-1 9, Mtb FBA inh 96*, Mtb FBA inh conf 94* and GDH-TPI counter-2 62*.
